# In the supplement of paper PMC9337992:
# ± gives the standard deviation of the averaged measurements.
# Tests used:
# Assay in all cases: cell proliferation (confluence) relative to DMSO control; higher = less growth inhibition
# Conditions in all cases: 5 uM; 6 d
# BT549 = test system: BT549
# How it was run: (§1)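 After adhering in 384-well plates at 500 cells per well, triple-negative breast cancer cell lines were treated for 6 d with each epigenetic chemical probe at a final 5 μM in DMSO. Four replicate wells per compound and DMSO-only wells were placed on each plate. Confluence, imaged in phase-contrast on an IncuCyte ZOOM, was scaled to the DMSO-only wells.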
# CAL120 = test system: CAL120
# How it was run: as §1
# HCC1143 = test system: HCC1143
# How it was run: as §1
# HCC1395 = test system: HCC1395
# How it was run: as §1
# HCC153 = test system: HCC153
# How it was run: as §1
# HCC1806 = test system: HCC1806
# How it was run: as §1
# HCC38 = test system: HCC38
# How it was run: as §1
# HCC70 = test system: HCC70
# How it was run: as §1
# Hs578-T = test system: Hs578-T
# How it was run: as §1
# MB157 = test system: MB157
# How it was run: as §1
# SUM149-PT = test system: SUM149-PT
# How it was run: as §1
# SUM159-PT = test system: SUM159-PT
# How it was run: as §1
structure (smiles),measurement,setting,value
COc1cc(C(=O)N2CC[C@@H](O)[C@@H](N)C2)cc2nc(-c3cc4ccccc4n3CC3CC3)n(C)c12,cell proliferation,BT549,97.5 ± 1.7%
same,cell proliferation,CAL120,97.9 ± 2.2%
same,cell proliferation,HCC1143,97.3 ± 1.2%
same,cell proliferation,HCC1395,99.953 ± 0.017%
same,cell proliferation,HCC153,59.2 ± 12%
same,cell proliferation,HCC1806,79.3 ± 7.7%
same,cell proliferation,HCC38,99.49 ± 0.46%
same,cell proliferation,HCC70,88.1 ± 8%
same,cell proliferation,Hs578-T,97.5 ± 1.4%
same,cell proliferation,MB157,90.8 ± 11%
same,cell proliferation,SUM149-PT,87.2 ± 9.1%
same,cell proliferation,SUM159-PT,99.994 ± 0.0032%
O=C(O)CNC(=O)c1c(O)c2ccccc2n(Cc2ccccc2)c1=O,cell proliferation,BT549,99.17 ± 0.41%
same,cell proliferation,CAL120,88.7 ± 5.2%
same,cell proliferation,HCC1143,97.3 ± 1.9%
same,cell proliferation,HCC1395,99.51 ± 0.21%
same,cell proliferation,HCC153,83.7 ± 4.2%
same,cell proliferation,HCC1806,98.07 ± 0.77%
same,cell proliferation,HCC38,98.2 ± 1.1%
same,cell proliferation,HCC70,98.48 ± 0.74%
same,cell proliferation,Hs578-T,95 ± 1.8%
same,cell proliferation,MB157,95.4 ± 3.5%
same,cell proliferation,SUM149-PT,88 ± 5%
same,cell proliferation,SUM159-PT,99.986 ± 0.0083%
c1ccc([C@@H]2C[C@H]2NC2CCNCC2)cc1,cell proliferation,BT549,99.73 ± 0.11%
same,cell proliferation,CAL120,90.8 ± 1.6%
same,cell proliferation,HCC1143,97.61 ± 0.58%
same,cell proliferation,HCC1395,99.99 ± 0.0084%
same,cell proliferation,HCC153,86.3 ± 2.5%
same,cell proliferation,HCC1806,99.68 ± 0.28%
same,cell proliferation,HCC38,99.69 ± 0.18%
same,cell proliferation,HCC70,90.9 ± 5.3%
same,cell proliferation,Hs578-T,96.3 ± 1.6%
same,cell proliferation,MB157,86.3 ± 7.8%
same,cell proliferation,SUM149-PT,64.1 ± 20%
same,cell proliferation,SUM159-PT,99.974 ± 0.029%
